CYP2C9 inh: human CYP2C9 inhibition | CYP2C9 Supersomes, luciferin-H conversion, luminescence | P11712 | hit rate 20% among 96,000 | AID 777 | inhibition, % at 5 µM;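 active = blocking of liver enzyme CYP2C9 beyond about 50% at 5 µM, limit read from the data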
CYP2C9 act: increases human cytochrome P450 2C9 activity; AID 1024; hit rate 1.4% among 96,000; activation factor at 5 µM; recombinant CYP2C9, luciferin-H conversion, luminescence; hits give high values; factor 1 = untreated enzyme, 0 = blocked; P11712;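 active = activation factor of 2 or more for CYP2C9 at a 5 µM dose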;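 note: 0 = sulfaphenazole-blocked wells and 1 = vehicle-only wells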
CYP2C19 act: increases human CYP2C19 enzyme activity. P33261. activation factor at 5 µM. recombinant CYP2C19, luciferin-H EGE luminescence; hits give high values; 0 = fully inhibited enzyme, 1 = untreated enzyme. 96,000 tested, under 10 active;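 active = activation factor of at least 2 at 5 µM in the primary screen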;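 note: 0 = wells with 2.5 mM tranylcypromine and 1 = vehicle-only wells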
sEH inh: inhibitors of human soluble epoxide hydrolase; inhibition, % at 2 µM; recombinant human sEH enzymatic activity assay; P34913; hit rate 0.34% among 91,000; in the data active = inhibition above about 80%
Target sequence (P34913 whole entry, looked up): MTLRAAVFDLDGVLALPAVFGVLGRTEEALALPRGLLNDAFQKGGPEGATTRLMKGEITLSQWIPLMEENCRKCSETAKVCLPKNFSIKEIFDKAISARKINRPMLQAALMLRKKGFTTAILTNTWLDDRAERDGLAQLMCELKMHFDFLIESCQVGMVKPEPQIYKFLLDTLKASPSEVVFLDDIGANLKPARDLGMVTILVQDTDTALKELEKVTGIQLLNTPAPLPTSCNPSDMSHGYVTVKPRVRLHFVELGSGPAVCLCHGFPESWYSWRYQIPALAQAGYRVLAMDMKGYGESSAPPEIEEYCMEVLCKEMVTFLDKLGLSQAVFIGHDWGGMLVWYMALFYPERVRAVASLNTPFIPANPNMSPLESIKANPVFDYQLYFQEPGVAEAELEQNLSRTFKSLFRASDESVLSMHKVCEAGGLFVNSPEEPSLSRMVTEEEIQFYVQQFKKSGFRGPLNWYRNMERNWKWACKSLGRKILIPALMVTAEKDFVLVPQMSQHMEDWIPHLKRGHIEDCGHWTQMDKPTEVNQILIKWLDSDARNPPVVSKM
sEH activator: increases human soluble epoxide hydrolase activity; P34913; purified human sEH enzymatic activity, activator screen; activation, % at 2 µM; hit rate 0.04% among 91,000; in the data active = activation above about 37%
CYP2C19 inh: inhibitors of human CYP2C19; AID 778; CYP2C19 Supersomes, luciferin-H EGE luminescence, 30 min; P33261; inhibition, % at 5 µM; hit rate 21% among 96,000;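 active = CYP2C19 inhibition above a set limit at 5 µM in the primary screen, cut at about 50% in these data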;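 note: plate controls were negative control wells for no effect and 2.5 mM tranylcypromine positive control for full effect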
* = called active by the depositor; x = not tested or not shown. This is a sample that favours compounds with a hit; in the whole collection about 27% have one here.

SMILES	CYP2C9 inh	CYP2C9 act	CYP2C19 act	sEH inh	sEH activator	CYP2C19 inh
O=P(O)(O)COc1ccccc1P(=O)(c1ccccc1)c1ccccc1	-8	1.1	1	x	x	2
O=[n+]1c2c(n([O-])c3cc(Cl)ccc31)CCCC2	17	0.8	1	-11	11	2
CC(Oc1ccccc1)C(=O)Nc1ccc(C(N)=O)cc1 (configuration not stated)	28	0.7	0.5	-10	10	48
CS(=O)(=O)N(CC(=O)N1CCN(c2ccccc2)CC1)c1cccc(Br)c1	-179	2.8*	0.4	x	x	64*
Cc1nn(-c2ccccc2)c(C)c1C(=O)OCC(=O)N1c2ccccc2NC(=O)C1(C)C	46	0.5	0.7	-9	11	25
O=c1[nH]c(Nc2ccccc2)cc2ccccc12	13	0.9	0.6	x	x	44
O=C(CNS(=O)(=O)c1ccc(Br)s1)N1CCC(N2CCCCC2)CC1	19	0.8	0.8	17	-19	22
Cc1ccccc1-c1nnc(-c2ccccc2)o1	38	0.6	0.6	x	x	44
O=C(COc1ccccc1)Nc1sc2c(c1C(=O)NCc1cccnc1)CCCC2	96*	0	0.9	3	-2	7
CC(=O)OCc1c(C(F)(F)F)nn(C)c1Oc1cccc(C(F)(F)F)c1	37	0.6	0.3	4	-2	74*
Cc1ccc(Cn2ccc(NC(=O)c3cc(-c4ccc(Br)cc4)on3)n2)cc1	18	0.8	1	-5	5	-4
CS(=O)(=O)N(CC(=O)NC1CCCCCC1)Cc1ccccc1	22	0.8	0.1	11	-12	87*
C=CCOC(=O)COc1ccc2c(C)c(C)c(=O)oc2c1	-42	1.4	0.4	x	x	55*
C=CCc1ccccc1OCC(CN1CCCCC1)OC(C)=O (configuration not stated)	0	1	0.5	8	-9	53*
COCCSc1ccccc1C(=O)Nc1ccncc1	84*	0.2	0.1	7	-4	92*
CC(=O)C1=C(C)NC(=O)NC1c1cc(Br)ccc1OCC(N)=O (configuration not stated)	5	1	0.9	6	-5	12
CC(C)OC(=O)C(CC(=O)O)NCc1ccccc1 (configuration not stated)	6	0.9	1	8	-5	-3
COC(=O)c1ccnc(/C=N/O)c1	x	x	x	-1	4	x
CCOc1nc(SC(C(C)=O)C(=O)Nc2ccccc2)nc(N(C)C)n1 (configuration not stated)	x	x	x	-9	9	x
CCC1SC2=NC(C)=C(C(=O)OC)C(c3cccs3)N2C1=O (configuration not stated)	44	0.6	0.1	-24	23	90*
O=C(CSc1ncnc2c1oc1ccccc12)NCc1ccco1	60*	0.4	0.8	12	-12	17
Cn1nc(C(F)(F)F)c(/C=N/OCc2c(Cl)cccc2Cl)c1Cl	80*	0.2	0.5	-5	8	52*
O=S(=O)(Nc1ccc2nc(-c3ccc(Br)o3)[nH]c2c1)c1ccccc1	94*	0.1	0.1	15	-17	91*
COc1ccccc1-c1cc(C(=O)NCc2ccco2)no1	-89	1.9	0.9	8	-7	14
Cc1ccsc1C(=O)Nc1nnc(-c2ccco2)o1	57*	0.4	1	1	-3	0
SMILES	CYP2C9 inh	CYP2C9 act	CYP2C19 act	sEH inh	sEH activator	CYP2C19 inh
O=C(CCn1c(=O)sc2ccccc21)NCCCn1ccnc1	x	x	x	0	1	x
CCOC(=O)C1CCCN(C(=O)c2cn(C)c(=O)c3cc(OC)c(OC)cc23)C1 (configuration not stated)	x	x	x	-4	6	x
COc1ccc(S(=O)(=O)N2CCC(C(=O)Nc3ccccc3C)CC2)c2cccnc12	32	0.7	0.4	-3	3	63*
Cc1ccc(S(=O)(=O)N2CCN(S(C)(=O)=O)CC2)cc1	x	x	x	2	-1	x
COc1ccc(NC(=O)CC2Oc3ccc(C)cc3NC2=O)cc1 (configuration not stated)	5	0.9	1	x	x	-2
Cc1nnc(SCC(=O)NCCN2C(=O)CSC2=O)s1	-6	1.1	1	-19	14	-1
O=C1CSC(=S)N1CC1CCCO1 (configuration not stated)	20	0.8	0.8	-1	1	20
CC(C)[C@H](N)c1nnc(SCC(=O)c2ccc(Cl)cc2)o1	69*	0.3	0	1	-1	99*
COc1ccccc1NC(=O)CC1COc2ccccc2O1 (configuration not stated)	-21	1.2	0.4	5	-3	64*
Cc1sc(C(=O)NCc2cccnc2)c2nc(C)n(CC(=O)NCc3cccnc3)c(=O)c12	97*	0	0.4	4	-1	59*
Cc1ccccc1CSCCNS(C)(=O)=O	6	0.9	0.8	-10	9	24
COc1cc(SC)ccc1C(=O)OC1CCOC1=O (configuration not stated)	-2	1	0.6	8	-6	35
CC(C)[C@H](NC(=O)NCCc1ccc(F)cc1)C(=O)O	11	0.9	0.9	12	-13	10
O=C(O)CCc1ccc(S(=O)(=O)N2CCOCC2)cc1	4	1	1	3	0	4
COc1ccc(-c2nc(Cn3c(SCc4ccc(C)cc4)nc4ccncc43)c(C)o2)cc1OC	53*	0.5	0.5	-2	1	53*
Cc1ccc(-n2nc(C(=O)N/N=C/c3cccc(C(F)(F)F)c3)c3ccccc3c2=O)cc1C	10	0.9	0.9	1	1	6
COC(=O)c1c(C(=O)OC)c(C)n(Cc2cccnc2)c1C	51*	0.5	0.7	8	-9	28
COc1cc(NC(=O)Cn2nnc(-c3ccccc3N)n2)cc(OC)c1	54*	0.5	0.6	-2	0	40
Cc1ccccc1NC(=S)C1=C(O)c2sccc2N(C)S1(=O)=O	72*	0.3	1	-5	8	2
Cc1[nH]nc2c1C(c1ccccc1F)CC(=O)N2 (configuration not stated)	-8	1.1	1	5	-4	0
CCC(=O)N1CCN(c2ccc(NC(=O)c3ccc(-c4ccccc4)cc3)cc2)CC1	-10	1.1	1.1	-3	3	-7
CCC(C)NC(=O)C1CCN(S(=O)(=O)c2cccs2)CC1 (configuration not stated)	52*	0.5	1	12	-9	5
O=C(c1ccco1)N1CCN(c2ccc(S(=O)(=O)N3CCCC3)cc2)CC1	14	0.9	1.1	-4	2	-12
C=CCn1c(SCC(=O)NCC2CCCO2)nc2scc(-c3ccco3)c2c1=O (configuration not stated)	81*	0.2	0.2	23	-23	78*
CCC(Oc1nc2ccccc2nc1-c1ccccc1NC(C)=O)C(=O)c1ccccc1 (configuration not stated)	53*	0.5	1	-7	10	-4
CCOc1cc(C)c(C(C)C)cc1S(=O)(=O)N1CCN(C)CC1	-48	1.5	1.1	8	-2	-11

Screening results: PubChem BioAssay, several laboratories
